Records with an inconclusive call do not appear. Active and inactive are the calls of the source. Rule for the calls, unless noted: active = hit-call score of the fitted dose curve at least 0.9, where 1 is the maximum; inconclusive = response in the unintended direction; inactive = score below 0.9.
Legend:
[1] = target: human Peroxisome Proliferator-activated Receptor alpha (PPARa), PPARA (gene 5465) (UniProt Q07869); experiment: ATG_PPARa_TRANS: Attagene TRANS-FACTORIAL HepG2 Assay for human Peroxisome Proliferator-activated Receptor alpha (PPARa) (AID 2283001)
human Peroxisome Proliferator-activated Receptor alpha (PPARa), PPARA (gene 5465), sequence (Q07869 whole entry, looked up, the tested form may be a part): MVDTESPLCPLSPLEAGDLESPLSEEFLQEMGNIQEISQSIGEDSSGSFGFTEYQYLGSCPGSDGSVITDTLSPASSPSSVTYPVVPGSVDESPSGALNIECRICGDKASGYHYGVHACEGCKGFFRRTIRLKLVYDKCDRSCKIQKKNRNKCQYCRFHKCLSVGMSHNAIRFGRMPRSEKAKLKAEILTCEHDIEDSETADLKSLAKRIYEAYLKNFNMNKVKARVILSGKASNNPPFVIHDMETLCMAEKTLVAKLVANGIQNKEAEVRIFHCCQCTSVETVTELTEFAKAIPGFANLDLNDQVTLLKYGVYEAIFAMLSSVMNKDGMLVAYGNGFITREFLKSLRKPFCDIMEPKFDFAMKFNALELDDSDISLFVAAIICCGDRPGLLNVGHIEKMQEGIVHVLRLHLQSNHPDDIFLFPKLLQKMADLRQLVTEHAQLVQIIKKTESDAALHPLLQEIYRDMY
Procedure, shortened: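 Exposure: 24 h, transiently transfected HepG2 cells. Endpoint: GAL4-UAS reporter mRNA, RT-PCR with capillary electrophoresis fluorescence. Baseline: DMSO; increases fitted.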

[2] = target: human Peroxisome Proliferator-activated Receptor delta (PPARd), PPARD (gene 5467) (UniProt Q03181); experiment: ATG_PPARd_TRANS: Attagene TRANS-FACTORIAL HepG2 Assay for human Peroxisome Proliferator-activated Receptor delta (PPARd) (AID 2283002)
human Peroxisome Proliferator-activated Receptor delta (PPARd), PPARD (gene 5467), sequence (Q03181 whole entry, looked up, the tested form may be a part): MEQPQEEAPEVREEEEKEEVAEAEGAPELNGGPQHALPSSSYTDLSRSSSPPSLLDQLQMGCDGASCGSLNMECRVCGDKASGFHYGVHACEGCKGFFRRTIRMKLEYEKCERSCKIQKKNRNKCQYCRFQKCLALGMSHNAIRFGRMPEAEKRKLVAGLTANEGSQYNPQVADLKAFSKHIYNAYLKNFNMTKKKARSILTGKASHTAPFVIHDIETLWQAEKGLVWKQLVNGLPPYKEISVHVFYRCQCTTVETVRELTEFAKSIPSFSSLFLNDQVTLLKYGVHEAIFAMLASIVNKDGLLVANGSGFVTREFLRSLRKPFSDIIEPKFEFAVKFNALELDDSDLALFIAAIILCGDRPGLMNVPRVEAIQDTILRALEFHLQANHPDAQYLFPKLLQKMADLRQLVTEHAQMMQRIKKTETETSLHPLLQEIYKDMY
Procedure, shortened: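 Multiplexed trans-activation format: HepG2 liver cells expressing exogenous NR-Gal4 chimeras and GAL4-UAS reporters were exposed for 24 h. Reporter mRNA was detected by RT-PCR with capillary electrophoresis fluorescence; activity fitted as gain of signal relative to DMSO.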

[3] = read-out: Intercellular Adhesion Molecule 1 (ICAM1), ICAM1 (gene 3383); experiment: BSK_3C_ICAM1: BioMAP Diversity Plus: 3C Assay for Intercellular Adhesion Molecule 1 (ICAM1) Biomarker Activity (AID 2283003; active = hit-call score of the fitted dose curve at least 0.9, where 1 is the maximum; inactive = score below 0.9); conditions: primary human endothelial cells (HUVEC); actives raise or lower the signal
Procedure, shortened: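 ELISA read-out of ICAM-1; HUVEC (primary human), 3C system, 24 h post-dosing; bidirectional fit vs DMSO baseline.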

[4] = BSK_3C_Proliferation: Cell Proliferation Assessment in the BioMAP Diversity Plus: 3C Assay (AID 2283006; active = hit-call score of the fitted dose curve at least 0.9, where 1 is the maximum; inactive = score below 0.9;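 for AC50: potency may reflect either rise or fall in cell number versus DMSO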); conditions: primary human endothelial cells (HUVEC)
Procedure, shortened: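 HUVEC, sub-confluent; 48 h chemical exposure; 10% TCA fix, 0.1% SRB stain, A560 total protein. Gain or loss of signal fitted both directions vs DMSO control.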

[5] = target: Peroxisome proliferator-activated receptor gamma (Homo sapiens) (UniProt P37231); experiment: ATG_PPARg_TRANS: Attagene TRANS-FACTORIAL HepG2 Assay for human Peroxisome Proliferator-activated Receptor-gamma (PPARg) (AID 2283007)
Procedure, shortened: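 After 24 h of chemical exposure, transfected HepG2 cells carrying PPARγ-Gal4 chimera reporter constructs are lysed for RNA. Reporter transcripts are measured by RT-PCR and capillary electrophoresis with fluorescent labelling, and gain of signal is fitted versus DMSO.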

[6] = target: human RAR-related Orphan Receptor gamma (RORg), RORC (gene 6097) (UniProt P51449); experiment: ATG_RORg_TRANS: Attagene TRANS-FACTORIAL HepG2 Assay for human RAR-related Orphan Receptor gamma (RORg) (AID 2283011)
human RAR-related Orphan Receptor gamma (RORg), RORC (gene 6097), sequence (P51449 whole entry, looked up, the tested form may be a part): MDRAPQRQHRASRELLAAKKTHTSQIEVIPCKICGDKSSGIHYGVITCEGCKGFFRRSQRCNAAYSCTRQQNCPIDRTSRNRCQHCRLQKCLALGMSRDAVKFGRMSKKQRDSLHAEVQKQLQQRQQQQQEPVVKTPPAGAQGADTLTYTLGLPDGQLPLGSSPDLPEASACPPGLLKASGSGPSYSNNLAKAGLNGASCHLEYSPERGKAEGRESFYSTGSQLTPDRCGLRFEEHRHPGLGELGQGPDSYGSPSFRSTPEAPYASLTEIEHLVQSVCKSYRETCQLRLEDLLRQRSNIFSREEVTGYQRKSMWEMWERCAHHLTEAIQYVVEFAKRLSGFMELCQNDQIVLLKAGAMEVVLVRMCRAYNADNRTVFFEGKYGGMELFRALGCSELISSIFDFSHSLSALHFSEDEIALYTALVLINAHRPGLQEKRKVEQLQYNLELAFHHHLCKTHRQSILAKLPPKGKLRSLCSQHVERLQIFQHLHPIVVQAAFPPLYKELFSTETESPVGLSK
Procedure, shortened: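 Transient MRTU transfection of HepG2 (TRANS format, exogenous NR-Gal4 chimera). 24 h dosing. Total RNA → oligo(dT) RT → PCR → 6-FAM labelling → HpaI cut → CE. Gain vs DMSO.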

[7] = target: Retinoic acid receptor RXR-alpha (Homo sapiens) (UniProt P19793); experiment: ATG_RXRa_TRANS: Attagene TRANS-FACTORIAL HepG2 Assay for human Retinoid X Receptor alpha (RXRa) (AID 2283012)
Procedure, shortened: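 Read-out: fluorescent reporter-transcript fragments quantified by capillary electrophoresis after RT-PCR. Transiently transfected HepG2 cells carrying GAL4-UAS reporters and NR-GAL4 chimeras were exposed to chemical for 24 h; activity scored as increase over DMSO.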

[8] = target: human Retinoid X Receptor beta (RXRb), RXRB (gene 6257) (UniProt P28702); experiment: ATG_RXRb_TRANS: Attagene TRANS-FACTORIAL HepG2 Assay for human Retinoid X Receptor beta (RXRb) (AID 2283013)
human Retinoid X Receptor beta (RXRb), RXRB (gene 6257), sequence (P28702 whole entry, looked up, the tested form may be a part): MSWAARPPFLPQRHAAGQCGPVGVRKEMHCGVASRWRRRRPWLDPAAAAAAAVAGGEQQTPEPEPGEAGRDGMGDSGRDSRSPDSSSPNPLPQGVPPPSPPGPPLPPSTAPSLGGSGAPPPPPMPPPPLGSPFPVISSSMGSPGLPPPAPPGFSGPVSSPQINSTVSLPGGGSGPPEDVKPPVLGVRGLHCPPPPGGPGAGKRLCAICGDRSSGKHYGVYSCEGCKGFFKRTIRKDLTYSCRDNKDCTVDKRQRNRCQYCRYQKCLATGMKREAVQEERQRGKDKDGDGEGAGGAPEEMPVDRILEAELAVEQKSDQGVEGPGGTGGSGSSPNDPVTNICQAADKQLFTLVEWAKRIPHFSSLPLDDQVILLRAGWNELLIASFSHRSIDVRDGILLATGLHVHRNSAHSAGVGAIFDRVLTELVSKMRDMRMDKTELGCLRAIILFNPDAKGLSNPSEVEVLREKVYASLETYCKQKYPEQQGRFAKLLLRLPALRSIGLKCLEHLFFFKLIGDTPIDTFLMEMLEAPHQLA
Procedure, shortened: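 Read-out: reporter mRNA induction via RT-PCR plus capillary electrophoresis fluorescence, analysed as signal increase relative to DMSO. Cells were human HepG2, transiently transfected with GAL4-UAS reporter constructs and chimeric receptor-Gal4 fusions, dosed for 24 h.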

[9] = target: human Thyroid Receptor alpha (THRa1), THRA (gene 7067) (UniProt P10827); experiment: ATG_THRa1_TRANS: Attagene TRANS-FACTORIAL HepG2 Assay for human Thyroid Receptor alpha (THRa1) (AID 2283014)
human Thyroid Receptor alpha (THRa1), THRA (gene 7067), sequence (P10827 whole entry, looked up, the tested form may be a part): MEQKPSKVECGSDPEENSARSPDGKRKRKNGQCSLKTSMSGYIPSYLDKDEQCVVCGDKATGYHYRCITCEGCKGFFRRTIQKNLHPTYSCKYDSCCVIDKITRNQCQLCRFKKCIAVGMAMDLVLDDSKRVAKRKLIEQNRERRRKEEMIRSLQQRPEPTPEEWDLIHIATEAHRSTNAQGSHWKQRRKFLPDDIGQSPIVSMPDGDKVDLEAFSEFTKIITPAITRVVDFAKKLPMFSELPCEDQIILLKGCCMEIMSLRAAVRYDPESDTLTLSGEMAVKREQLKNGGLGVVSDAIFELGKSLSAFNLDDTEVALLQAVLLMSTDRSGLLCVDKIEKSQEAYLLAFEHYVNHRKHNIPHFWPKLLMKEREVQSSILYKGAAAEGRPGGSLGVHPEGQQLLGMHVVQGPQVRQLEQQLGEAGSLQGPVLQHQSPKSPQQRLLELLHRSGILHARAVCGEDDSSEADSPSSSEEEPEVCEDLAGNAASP
Procedure, shortened: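 Transient HepG2 transfection, NR-Gal4 chimera driving GAL4-UAS reporters; 24 h compound exposure; total RNA, oligo(dT) RT, PCR, fluorescent primer extension, capillary electrophoresis. Upward direction vs DMSO control.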

[10] = read-out: E-selectin (Homo sapiens) (UniProt P16581); experiment: BSK_3C_Eselectin: BioMAP Diversity Plus: 3C Assay for Eselectin Biomarker Activity (AID 2283015; active = hit-call score of the fitted dose curve at least 0.9, where 1 is the maximum; inactive = score below 0.9;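 note: cell surface E-selectin protein quantified by ELISA 24 h after dosing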); conditions: primary human endothelial cells (HUVEC); actives raise or lower the signal
Procedure, shortened: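 HUVEC, 3C stimulation; compound exposure 24 h; E-selectin by ELISA; gain- or loss-of-signal fitted bidirectionally vs DMSO baseline.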

[11] = read-out: Interleukin-1 alpha (IL1a), IL1A (gene 3552); experiment: BSK_BE3C_IL1a: BioMAP Diversity Plus: BE3C Assay for Interleukin-1 alpha (IL1a) Biomarker Activity (AID 2283016; active = hit-call score of the fitted dose curve at least 0.9, where 1 is the maximum; inactive = score below 0.9); conditions: primary human bronchial epithelial cells; actives raise or lower the signal
Procedure, shortened: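 ELISA read-out of IL-1a from human lung bronchial epithelial primary cells, 24 h post-dose. Gain or loss of signal fitted relative to DMSO negative control.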

[12] = read-out: Monocyte Chemoattractant Protein-1 (MCP1), CCL2 (gene 6347); experiment: BSK_3C_MCP1: BioMAP Diversity Plus: 3C Assay for Monocyte Chemoattractant Protein-1 (MCP1) Biomarker Activity (AID 2283017; active = hit-call score of the fitted dose curve at least 0.9, where 1 is the maximum; inactive = score below 0.9); conditions: primary human endothelial cells (HUVEC); actives raise or lower the signal
Procedure, shortened: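 HUVEC, 3C system; 24 h chemical exposure; MCP-1 by ELISA; bidirectional curve fit vs DMSO baseline.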

[13] = read-out: Monocyte Chemoattractant Protein-1 (MCP1), CCL2 (gene 6347); experiment: BSK_4H_MCP1: BioMAP Diversity Plus: 4H Assay for Monocyte Chemoattractant Protein-1 (MCP1) Biomarker Activity (AID 2283018; active = hit-call score of the fitted dose curve at least 0.9, where 1 is the maximum; inactive = score below 0.9); conditions: primary human endothelial cells (HUVEC); actives raise or lower the signal
Procedure, shortened: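 HUVEC primary cells, 24 h post-dose, MCP-1 by ELISA. Gain or loss of signal fitted bidirectionally vs DMSO baseline. Cytotoxicity: SRB stain (0.1% after 10% TCA fixation), read 560 nm, parallel cultures.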

[14] = read-out: Human Leukocyte Antigen - DR isotype (HLADR), HLA-DRA (gene 3122); experiment: BSK_3C_HLADR: BioMAP Diversity Plus: 3C Assay for Human Leukocyte Antigen - DR isotype (HLADR) Biomarker Activity (AID 2283019; active = hit-call score of the fitted dose curve at least 0.9, where 1 is the maximum; inactive = score below 0.9;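 note: ELISA of cell-surface HLA-DR on HUVEC 24 h after dosing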); conditions: primary human endothelial cells (HUVEC); actives raise or lower the signal
Procedure, shortened: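 HUVEC, 3C stimulation, 24 h post-dose; HLA-DR by ELISA; bidirectional curve fit vs DMSO baseline; gain or loss of signal scored.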

[15] = read-out: Interleukin-8 (IL8), CXCL8 (gene 3576); experiment: BSK_3C_IL8: BioMAP Diversity Plus: 3C Assay for Interleukin-8 (IL8) Biomarker Activity (AID 2283020; active = hit-call score of the fitted dose curve at least 0.9, where 1 is the maximum; inactive = score below 0.9); conditions: primary human endothelial cells (HUVEC); actives raise or lower the signal
Procedure, shortened: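 HUVEC, 3C stimulation; 24 h compound exposure; IL-8 read by ELISA; gain or loss of signal fitted relative to DMSO control.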

[16] = target: Retinoic acid receptor alpha (Homo sapiens) (UniProt P10276); experiment: ATG_RARa_TRANS: Attagene TRANS-FACTORIAL HepG2 Assay for human Retinoic Acid Receptor alpha (RARa) (AID 2283005)
Retinoic acid receptor alpha (Homo sapiens), sequence (P10276 whole entry, looked up, the tested form may be a part): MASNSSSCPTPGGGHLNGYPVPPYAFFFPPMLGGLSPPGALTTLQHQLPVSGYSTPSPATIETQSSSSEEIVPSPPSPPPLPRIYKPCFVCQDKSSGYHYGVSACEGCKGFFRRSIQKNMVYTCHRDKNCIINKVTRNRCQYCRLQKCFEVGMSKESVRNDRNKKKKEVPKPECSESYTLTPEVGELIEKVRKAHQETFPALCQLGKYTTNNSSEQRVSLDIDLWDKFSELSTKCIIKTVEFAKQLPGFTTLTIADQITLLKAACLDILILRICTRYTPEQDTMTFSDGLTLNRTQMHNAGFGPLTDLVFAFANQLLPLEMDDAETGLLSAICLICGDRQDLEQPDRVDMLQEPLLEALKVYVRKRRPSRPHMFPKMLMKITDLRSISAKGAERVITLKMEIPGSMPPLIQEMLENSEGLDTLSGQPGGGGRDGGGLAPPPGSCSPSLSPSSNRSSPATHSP
Procedure, shortened: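 HepG2 cells transiently transfected with multiple reporter units expressing chimeric RARα-GAL4 fusion, with GAL4-UAS-driven reporters. After 24 h compound exposure, reporter mRNA induction quantified by RT-PCR and capillary electrophoresis with fluorescent labeling; gain-of-signal fitted relative to DMSO control.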

[17] = target: human Retinoic Acid Receptor gamma (RARg), RARG (gene 5916) (UniProt P13631); experiment: ATG_RARg_TRANS: Attagene TRANS-FACTORIAL HepG2 Assay for human Retinoic Acid Receptor gamma (RARg) (AID 2283009)
human Retinoic Acid Receptor gamma (RARg), RARG (gene 5916), sequence (P13631 whole entry, looked up, the tested form may be a part): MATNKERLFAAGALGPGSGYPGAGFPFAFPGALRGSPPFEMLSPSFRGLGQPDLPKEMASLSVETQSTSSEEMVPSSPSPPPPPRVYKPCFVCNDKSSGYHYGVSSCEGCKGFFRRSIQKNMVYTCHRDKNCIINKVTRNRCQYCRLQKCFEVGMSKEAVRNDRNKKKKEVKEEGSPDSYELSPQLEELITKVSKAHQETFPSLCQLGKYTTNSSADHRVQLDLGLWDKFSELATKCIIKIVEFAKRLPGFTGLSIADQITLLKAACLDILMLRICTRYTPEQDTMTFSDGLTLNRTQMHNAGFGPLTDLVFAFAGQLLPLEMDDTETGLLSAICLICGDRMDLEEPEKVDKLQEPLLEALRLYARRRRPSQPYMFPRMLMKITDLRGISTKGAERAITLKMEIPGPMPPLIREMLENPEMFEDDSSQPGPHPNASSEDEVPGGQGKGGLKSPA
Procedure, shortened: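 Readout: reporter transcript levels via RT-PCR, 6-FAM primer-extension labelling, HpaI digestion and capillary electrophoresis. Cells: HepG2 carrying transfected RARg-GAL4 chimera plus UAS reporter set. Dosing 24 h; DMSO negative control.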

[18] = target: human Retinoic Acid Receptor beta (RARb), RARB (gene 5915) (UniProt P10826); experiment: ATG_RARb_TRANS: Attagene TRANS-FACTORIAL HepG2 Assay for human Retinoic Acid Receptor beta (AID 2283004)
human Retinoic Acid Receptor beta (RARb), RARB (gene 5915), sequence (P10826 whole entry, looked up, the tested form may be a part): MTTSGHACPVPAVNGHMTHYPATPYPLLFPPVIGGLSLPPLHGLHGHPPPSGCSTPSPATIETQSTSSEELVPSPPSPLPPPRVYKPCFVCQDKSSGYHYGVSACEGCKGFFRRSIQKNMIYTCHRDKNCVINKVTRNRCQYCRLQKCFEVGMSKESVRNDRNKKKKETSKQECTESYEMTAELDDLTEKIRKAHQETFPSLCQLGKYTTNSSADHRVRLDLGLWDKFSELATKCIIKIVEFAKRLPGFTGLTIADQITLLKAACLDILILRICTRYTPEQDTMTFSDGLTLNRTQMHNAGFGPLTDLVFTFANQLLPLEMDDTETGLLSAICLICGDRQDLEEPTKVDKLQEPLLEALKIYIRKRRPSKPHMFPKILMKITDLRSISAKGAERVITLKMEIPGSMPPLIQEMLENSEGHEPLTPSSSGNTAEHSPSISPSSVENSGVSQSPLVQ
Procedure, shortened: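 Readout is reporter mRNA induction: RNA reverse-transcribed, PCR-amplified, FAM-labelled, HpaI-cut and resolved by capillary electrophoresis. Transiently transfected HepG2 cells carrying exogenous NR–Gal4 chimeras were dosed for 24 h; activity fitted upward relative to DMSO.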

[19] = target: Nuclear receptor subfamily 1 group I member 2 (Homo sapiens) (UniProt O75469); experiment: ATG_PXR_TRANS: Attagene TRANS-FACTORIAL HepG2 Assay for human Pregnane X Receptor (PXR) (AID 2283008)
Nuclear receptor subfamily 1 group I member 2 (Homo sapiens), sequence (O75469 whole entry, looked up, the tested form may be a part): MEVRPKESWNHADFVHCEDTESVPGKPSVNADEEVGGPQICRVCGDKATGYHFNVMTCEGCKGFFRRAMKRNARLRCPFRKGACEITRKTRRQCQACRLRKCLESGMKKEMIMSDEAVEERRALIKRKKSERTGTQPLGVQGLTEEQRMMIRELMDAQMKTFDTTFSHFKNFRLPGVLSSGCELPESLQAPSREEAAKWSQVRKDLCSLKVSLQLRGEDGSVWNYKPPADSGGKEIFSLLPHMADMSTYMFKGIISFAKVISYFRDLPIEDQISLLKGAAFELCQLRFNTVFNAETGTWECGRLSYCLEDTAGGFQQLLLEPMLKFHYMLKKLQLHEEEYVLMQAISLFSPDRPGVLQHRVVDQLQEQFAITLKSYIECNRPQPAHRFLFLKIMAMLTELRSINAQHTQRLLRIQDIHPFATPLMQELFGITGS
Procedure, shortened: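 HepG2 transfected (FuGene 6) with GAL4-UAS reporter units + PXR-Gal4 chimera; dosed 24 h. Total RNA → oligo(dT) RT → PCR → 6-FAM primer extension → HpaI cut → CE. Gain-of-signal vs DMSO.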

[20] = target: human RAR-related Orphan Receptor beta (RORb), RORB (gene 6096) (UniProt Q92753); experiment: ATG_RORb_TRANS: Attagene TRANS-FACTORIAL HepG2 Assay for human RAR-related Orphan Receptor beta (RORb) (AID 2283010)
Procedure, shortened: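 HepG2, transient MRTU transfection (GAL4-UAS reporters, exogenous NR-Gal4 chimeras); 24 h compound exposure; total RNA → RT-PCR → 6-FAM primer extension → HpaI digest → CE fluorescence. Positive direction vs DMSO baseline.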

Measured: AC50

E-selectin (Homo sapiens), sequence (P16581 whole entry, looked up): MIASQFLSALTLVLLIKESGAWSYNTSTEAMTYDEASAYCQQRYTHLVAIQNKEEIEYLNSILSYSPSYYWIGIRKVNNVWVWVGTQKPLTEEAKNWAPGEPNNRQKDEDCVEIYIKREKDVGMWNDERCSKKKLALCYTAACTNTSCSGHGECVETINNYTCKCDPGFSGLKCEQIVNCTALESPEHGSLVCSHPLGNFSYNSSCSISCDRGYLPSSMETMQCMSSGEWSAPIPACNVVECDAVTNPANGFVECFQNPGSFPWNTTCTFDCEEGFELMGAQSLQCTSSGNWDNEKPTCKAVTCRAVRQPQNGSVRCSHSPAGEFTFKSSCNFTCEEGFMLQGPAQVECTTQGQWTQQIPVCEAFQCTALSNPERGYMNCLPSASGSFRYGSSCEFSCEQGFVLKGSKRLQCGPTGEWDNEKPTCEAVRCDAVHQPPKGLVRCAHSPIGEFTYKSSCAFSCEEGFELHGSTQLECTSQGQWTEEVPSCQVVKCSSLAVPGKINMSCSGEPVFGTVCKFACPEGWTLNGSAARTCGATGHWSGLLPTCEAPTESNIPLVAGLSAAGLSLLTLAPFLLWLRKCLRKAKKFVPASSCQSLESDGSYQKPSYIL

CCCCCCCCOC(=O)CCCCCCCCC(=O)OCCCCCCCC
not listed: [16] | [17] | [18] | [19] | [20]
inactive: all other assays above

CC(C)CCCCCCOC(=O)CCCCC(=O)OCCCCCCC(C)C
active: [8] 52.9 µM
not listed: [2] | [6] | [7] | [18] | [19] | [20]
inactive: all other assays above

CCCCCCCCCCCCc1ccccc1S(=O)(=O)O
active: [4] 32.3 µM | [19] 3.52 µM | [8] 9.1 µM | [11] 14.3 µM
not listed: [2] | [9] | [20]
inactive: all other assays above

CCCCC(CC)COC(=O)CCCCC(=O)OCc1ccccc1 (centres undefined)
active: [19] 17.8 µM | [8] 80.6 µM
not listed: [7] | [16] | [18]
inactive: all other assays above

COc1ccc([N+](=O)[O-])cc1N
not listed: [2] | [5] | [8] | [16] | [17] | [19] | [20]
inactive: all other assays above

CC(=O)CC(C)(C)O
not listed: [2] | [20]
inactive: all other assays above

CC(O)C(=O)O (centres undefined)
inactive: [1] | [2] | [18] | [16] | [19] | [17] | [20] | [7] | [8] | [9]

— PubChem BioAssay (EPA / NIEHS)
